# Among all 5,500 compounds or so, about 2,000 (36%) were called active. Not shown: some 18% with an inconclusive outcome. The list shows a part of the results. Values without a mark were called inactive. Rule as the data show it: active = normalized growth mostly below about 0.91 (no sharp cut-off); inconclusive = no clear call, values can overlap the other calls; inactive = mostly above about 0.92.
# Assay: chemical genetic growth profiling, strain panel (AID 1159580);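 also: tested at 20 µM; growth read once vehicle control cultures reached saturation at 30 °C; 1 = growth at the plate median or of vehicle wells; lower values mean less growth of the strain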
# Details: S. cerevisiae deletion strains, growth OD
# [1] = locus YDL101C, strain DUN1, stronger effect = lower value
# [2] = locus YHR030C, strain SLT2, stronger effect = lower value
structure (smiles),measurement,setting,value
COc1nc(N)nc(SC)n1,normalized growth,"locus YAL013W, strain DEP1, stronger effect = lower value",0.995
same,normalized growth,"locus YBR229C, strain ROT2, stronger effect = lower value",1
same,normalized growth,"locus YCL061C, strain MRC1, stronger effect = lower value",0.988
same,normalized growth,[1],1
same,normalized growth,"locus YDR150W, strain NUM1, stronger effect = lower value",1
same,normalized growth,"locus YEL061C, strain CIN8, stronger effect = lower value",0.989
same,normalized growth,"locus YGR078C, strain PAC10, stronger effect = lower value",1.02
same,normalized growth,"locus YGR229C, strain SMI1, stronger effect = lower value",0.985
same,normalized growth,[2],1.05
same,normalized growth,"locus YHR087W, strain rtc3, stronger effect = lower value",0.992
same,normalized growth,"locus YJR043C, strain POL32, stronger effect = lower value",0.987
same,normalized growth,"locus YJR075W, strain HOC1, stronger effect = lower value",0.987
same,normalized growth,"locus YKL190W, strain CNB1, stronger effect = lower value",0.974
same,normalized growth,"locus YLR039C, strain RIC1, stronger effect = lower value",0.97
same,normalized growth,"locus YLR058C, strain SHM2 (second series), stronger effect = lower value",0.989
same,normalized growth,"locus YLR085C, strain ARP6, stronger effect = lower value",0.984
same,normalized growth,"locus YLR262C, strain YPT6, stronger effect = lower value",0.974
same,normalized growth,"locus YML094W, strain GIM5, stronger effect = lower value",1.12
same,normalized growth,"locus YMR219W, strain ESC1, stronger effect = lower value",0.993
same,normalized growth,"locus YMR263W, strain SAP30, stronger effect = lower value",0.984
same,normalized growth,"locus YNL128W, strain TEP1, stronger effect = lower value",0.979
same,normalized growth,"locus YNL153C, strain GIM3, stronger effect = lower value",1
same,normalized growth,"locus YNL298W, strain CLA4 (second series), stronger effect = lower value",0.98
same,normalized growth,"locus YNL322C, strain KRE1, stronger effect = lower value",1
same,normalized growth,"locus YNR030W, strain Alg12, stronger effect = lower value",1.02
same,normalized growth,"locus YOL006C, strain TOP1, stronger effect = lower value",0.978
same,normalized growth,"locus YPL055C, strain LGE1, stronger effect = lower value",1.01
same,normalized growth,"locus YPL241C, strain CIN2, stronger effect = lower value",1.14
same,normalized growth,"locus YPR135W, strain CTF4, stronger effect = lower value",1.03
COc1cc(C(=O)Oc2c(Cl)cc(Cl)cc2C=Nc2cccc([N+](=O)[O-])c2)cc(OC)c1OC,normalized growth,"locus YAR019C, strain CDC15, stronger effect = lower value",0.959
same,normalized growth,"locus YBL105C, strain PKC1, stronger effect = lower value",0.971
same,normalized growth,"locus YBR135W, strain CKS1, stronger effect = lower value",0.973
same,normalized growth,"locus YBR136W, strain MEC1, stronger effect = lower value",0.977
same,normalized growth,"locus YBR160W, strain CDC28, stronger effect = lower value",0.98
same,normalized growth,"locus YDL017W, strain CDC7, stronger effect = lower value",0.982
same,normalized growth,"locus YDL028C, strain MPS1, stronger effect = lower value",0.962
same,normalized growth,[1],0.985
same,normalized growth,"locus YDL108W, strain KIN28, stronger effect = lower value",0.971
same,normalized growth,"locus YDL132W, strain cdc53, stronger effect = lower value",0.962
same,normalized growth,"locus YDL214C, strain PRR2, stronger effect = lower value",0.607 (active)
same,normalized growth,"locus YDR052C, strain DBF4, stronger effect = lower value",0.987
same,normalized growth,"locus YDR054C, strain cdc34, stronger effect = lower value",0.956
same,normalized growth,"locus YDR226W, strain ADK1, stronger effect = lower value",0.964
same,normalized growth,"locus YDR477W, strain SNF1, stronger effect = lower value",0.626 (active)
same,normalized growth,"locus YER123W, strain YCK3, stronger effect = lower value",0.415 (active)
same,normalized growth,"locus YER133W, strain GLC7, stronger effect = lower value",0.59 (active)
same,normalized growth,"locus YFL009W, strain cdc4, stronger effect = lower value",0.958
same,normalized growth,"locus YFL029C, strain CAK1, stronger effect = lower value",0.98
same,normalized growth,"locus YFR003C, strain YPI1, stronger effect = lower value",0.976
same,normalized growth,"locus YFR019W, strain FAB1, stronger effect = lower value",0.706 (active)
same,normalized growth,"locus YFR028C, strain CDC14, stronger effect = lower value",0.965
same,normalized growth,"locus YGR040W, strain KSS1, stronger effect = lower value",0.648 (active)
same,normalized growth,"locus YGR052W, strain FMP48, stronger effect = lower value",0.561 (active)
same,normalized growth,"locus YGR092W, strain DBF2, stronger effect = lower value",0.336 (active)
same,normalized growth,[2],0.387 (active)
same,normalized growth,"locus YHR079C, strain IRE1, stronger effect = lower value",0.438 (active)
same,normalized growth,"locus YHR082C, strain KSP1, stronger effect = lower value",0.569 (active)
same,normalized growth,"locus YHR205W, strain SCH9, stronger effect = lower value",0.473 (active)
same,normalized growth,"locus YIL147C, strain SLN1, stronger effect = lower value",0.973
same,normalized growth,"locus YJL095W, strain BCK1, stronger effect = lower value",0.473 (active)
same,normalized growth,"locus YJL128C, strain PBS2, stronger effect = lower value",0.921
same,normalized growth,"locus YJL157C, strain FAR1, stronger effect = lower value",0.629 (active)
same,normalized growth,"locus YJR016C, strain ILV3, stronger effect = lower value",0.988
same,normalized growth,"locus YJR066W, strain TOR1 (second series), stronger effect = lower value",0.801
same,normalized growth,"locus YJR066W, strain TOR1, stronger effect = lower value",0.427 (active)
same,normalized growth,"locus YKL048C, strain ELM1, stronger effect = lower value",0.776 (active)
same,normalized growth,"locus YKL067W, strain YNK1, stronger effect = lower value",0.613 (active)
same,normalized growth,"locus YKL101W, strain HSL1, stronger effect = lower value",0.678 (active)
same,normalized growth,"locus YKL193C, strain SDS22, stronger effect = lower value",0.979
same,normalized growth,"locus YKL203C, strain TOR2, stronger effect = lower value",0.738
same,normalized growth,"locus YLR113W, strain HOG1, stronger effect = lower value",0.577 (active)
same,normalized growth,"locus YLR133W, strain CKI1, stronger effect = lower value",0.621 (active)
same,normalized growth,"locus YLR403W, strain SFP1, stronger effect = lower value",0.51 (active)
same,normalized growth,"locus YML070W, strain DAK1, stronger effect = lower value",0.642 (active)
same,normalized growth,"locus YMR001C, strain CDC5, stronger effect = lower value",0.981
same,normalized growth,"locus YMR205C, strain PFK2 (second series), stronger effect = lower value",0.646 (active)
same,normalized growth,"locus YMR277W, strain FCP1, stronger effect = lower value",0.972
same,normalized growth,"locus YNL006W, strain LST8, stronger effect = lower value",0.995
same,normalized growth,"locus YNL020C, strain ARK1, stronger effect = lower value",0.597 (active)
same,normalized growth,"locus YNL161W, strain CBK1, stronger effect = lower value",0.982
same,normalized growth,"locus YNL183C, strain NPR1, stronger effect = lower value",0.54 (active)
same,normalized growth,"locus YNL207W, strain RIO2, stronger effect = lower value",0.966
same,normalized growth,"locus YNL222W, strain SSU72, stronger effect = lower value",0.98
same,normalized growth,"locus YNL307C, strain MCK1 (second series), stronger effect = lower value",0.566 (active)
same,normalized growth,"locus YOL078W, strain AVO1, stronger effect = lower value",0.978
same,normalized growth,"locus YOL136C, strain PFK27, stronger effect = lower value",0.597 (active)
same,normalized growth,"locus YOR061W, strain CKA2, stronger effect = lower value",0.576 (active)
same,normalized growth,"locus YOR119C, strain RIO1, stronger effect = lower value",0.642 (active)
same,normalized growth,"locus YOR231W, strain MKK1, stronger effect = lower value",0.494 (active)
same,normalized growth,"locus YOR329C, strain SCD5, stronger effect = lower value",0.985
same,normalized growth,"locus YPL031C, strain PHO85, stronger effect = lower value",0.6 (active)
same,normalized growth,"locus YPL153C, strain RAD53, stronger effect = lower value",0.619 (active)
same,normalized growth,"locus YPL204W, strain HRR25, stronger effect = lower value",0.58 (active)
same,normalized growth,"locus YPL209C, strain IPL1, stronger effect = lower value",0.978
same,normalized growth,"locus YPL256C, strain CLN2, stronger effect = lower value",0.481 (active)
same,normalized growth,"locus YPR025C, strain CCL1, stronger effect = lower value",0.973
same,normalized growth,"locus YPR106W, strain ISR1, stronger effect = lower value",0.959
same,normalized growth,"locus YPR111W, strain DBF20, stronger effect = lower value",0.928
same,normalized growth,"strain NNK1, stronger effect = lower value",0.963
same,normalized growth,"strain TSCII, stronger effect = lower value",0.982

# — PubChem BioAssay AID1159580 (chemical genetic matrix, 2015)
